This is one part of the list. The hit rate among all sequences tested is not known here.
Molecular target: furin, P09958
Assay: furin cleavage Z-score vs untreated control; higher = more cleavage, active = 3.5 or more, inactive = 1 or less, 8 variable residues between constant flanks
Procedure, shortened: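 Furin-free reactions served as the baseline for the cleavage Z-score, which is the log read count lowess-adjusted and scaled by median absolute deviation. Counts came from released DNA, adapter-tagged by PCR and sequenced. Purified furin had cut 8-mer peptides fused to a cDNA oligonucleotide on magnetic beads during 7.5, 15 or 30 min at 1:10 enzyme:substrate.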
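Note: purified furin at 1:10 enzyme:substrate in 50 mM HEPES pH 7.5.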

Chain of furin, P09958 (P09958 whole entry): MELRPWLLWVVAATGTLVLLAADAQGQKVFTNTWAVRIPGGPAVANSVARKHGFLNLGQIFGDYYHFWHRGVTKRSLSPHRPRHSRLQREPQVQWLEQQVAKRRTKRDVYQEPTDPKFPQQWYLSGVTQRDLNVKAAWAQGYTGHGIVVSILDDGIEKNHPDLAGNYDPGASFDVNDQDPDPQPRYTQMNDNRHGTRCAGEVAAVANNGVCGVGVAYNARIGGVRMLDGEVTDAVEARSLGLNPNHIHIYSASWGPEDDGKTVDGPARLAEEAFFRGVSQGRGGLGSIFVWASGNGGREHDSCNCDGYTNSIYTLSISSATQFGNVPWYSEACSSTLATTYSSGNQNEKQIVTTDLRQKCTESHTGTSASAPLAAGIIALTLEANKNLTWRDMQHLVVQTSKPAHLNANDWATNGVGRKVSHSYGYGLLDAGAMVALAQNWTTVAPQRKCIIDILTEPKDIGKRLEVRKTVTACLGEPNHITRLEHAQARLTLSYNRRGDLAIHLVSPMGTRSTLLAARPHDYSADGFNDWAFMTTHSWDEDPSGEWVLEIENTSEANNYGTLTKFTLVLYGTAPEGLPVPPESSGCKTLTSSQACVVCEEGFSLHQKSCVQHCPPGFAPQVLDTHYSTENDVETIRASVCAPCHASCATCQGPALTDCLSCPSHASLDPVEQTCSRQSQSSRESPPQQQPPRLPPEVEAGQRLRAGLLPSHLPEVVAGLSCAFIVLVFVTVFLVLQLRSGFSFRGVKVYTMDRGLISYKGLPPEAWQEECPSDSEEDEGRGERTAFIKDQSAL

| Sequence | furin cleavage Z-score (7.5 min) | furin cleavage Z-score (15 min) | furin cleavage Z-score (30 min) |
| --- | --- | --- | --- |
| CARAERRPRRAGNASASA [FS-1059] | 8.38 (active) | 9.79 (active) | 8.17 (active) |
| CARRHRTYRWAGNASASA [FS-864] | 7.43 (active) | 9.85 (active) | 11.3 (active) |
| CARAERAARFAGNASASA [FS-185] | 0.624 (inactive) | 2.79 | 2.55 |
| CARRHRRPRRAGNASASA [FS-1074] | 5.28 (active) | 6.77 (active) | 6.21 (active) |
| CARRHRKKKRAGNASASA [FS-918] | 0.00638 (inactive) | 0.147 (inactive) | 0.539 (inactive) |
| CAKEVKAAASAGNASASA [HC1405] | 0.037 (inactive) | -0.691 (inactive) | 0.852 (inactive) |
| CAKYLFNWAVAGNASASA [HC1632] | -0.0484 (inactive) | 0.619 (inactive) | 0.965 (inactive) |
| CASSECTTPCAGNASASA [HC1143] | -0.401 (inactive) | 1.52 | 0.461 (inactive) |
| CATVCCSMSYAGNASASA [HC1998] | 0.937 (inactive) | 0.131 (inactive) | 0.837 (inactive) |
| CAGAGLAGAAAGNASASA [HC1076] | -0.496 (inactive) | -0.493 (inactive) | -0.847 (inactive) |
| CATIKRSVISAGNASASA [FS-2853] | 0.545 (inactive) | 0.855 (inactive) | -1.24 (inactive) |
| CATIKRLKRSAGNASASA [FS-97] | 11.2 (active) | 11.4 (active) | 9.36 (active) |
| CAAVARLKRSAGNASASA [FS-218] | 12.9 (active) | 11 (active) | 9 (active) |
| CAHHSPLKRSAGNASASA [FS-30] | -0.21 (inactive) | 0.983 (inactive) | 1.29 |
| CAEDPCHRPSAGNASASA [HC2331] | -1.74 (inactive) | -0.655 (inactive) | 0.261 (inactive) |
| CAGAVQWMNRAGNASASA [HC1116] | 0.142 (inactive) | 1.71 | -0.148 (inactive) |
| CAHQRRKYRSAGNASASA [FS-796] | 4.89 (active) | 5.12 (active) | 6.05 (active) |
| CAKLNRRSRKAGNASASA [FS-810] | 4.08 (active) | 6.18 (active) | 5.19 (active) |

| Sequence | furin cleavage Z-score (7.5 min) | furin cleavage Z-score (15 min) | furin cleavage Z-score (30 min) |
| --- | --- | --- | --- |
| CAKLNRKYRSAGNASASA [FS-1132] | 9.69 (active) | 8.1 (active) | 6.59 (active) |
| CAEAIYQCCDAGNASASA [HC1489] | 1.16 | 0.588 (inactive) | 0.702 (inactive) |
| CATIFKIRMYAGNASASA [HC473] | -0.151 (inactive) | 0.348 (inactive) | -1.46 (inactive) |
| CASLCRYRRVAGNASASA [FS-1657] | 7.05 (active) | 6.79 (active) | 8.55 (active) |
| CAGKFRYRRVAGNASASA [FS-242] | 9.76 (active) | 11.9 (active) | 8.82 (active) |
| CASLMAFTAAAGNASASA [HC1055] | -0.632 (inactive) | -0.242 (inactive) | -1.13 (inactive) |
| CAAAASKVKAAGNASASA [HC1407] | 0.991 (inactive) | -0.764 (inactive) | -0.995 (inactive) |
| CARARRALRRAGNASASA [FS-2130] | 3.99 (active) | 4.89 (active) | 7.04 (active) |
| CARARRQDVKAGNASASA [FS-2649] | 0.761 (inactive) | 0.529 (inactive) | 2.07 |
| CARARRVTDAAGNASASA [FS-2890] | -1.51 (inactive) | -0.986 (inactive) | -0.304 (inactive) |
| CARARRAVQKAGNASASA [FS-3149] | 1.2 | 0.71 (inactive) | 1.68 |
| CARCIRAFCRAGNASASA [FS-2897] | -0.211 (inactive) | 0.945 (inactive) | 0.335 (inactive) |
| CARARRAVDKAGNASASA [FS-2252] | 6.76 (active) | 6.96 (active) | 6.15 (active) |
| CARARRAIAAAGNASASA [FS-3148] | 5.95 (active) | 5.73 (active) | 4.12 (active) |
| CARARRVLEAAGNASASA [FS-1685] | -0.496 (inactive) | -0.739 (inactive) | -0.66 (inactive) |
| CAVCAAILRRAGNASASA [HC1109] | -1.76 (inactive) | -0.361 (inactive) | 0.614 (inactive) |
| CARCRRALRRAGNASASA [FS-1687] | 3.87 (active) | 3.85 (active) | 7.16 (active) |
